This note sets out measurements from the supplement of paper PMC6522484.

± gives the standard deviation of the averaged measurements.

For experiment [1], the system named is DLD1. Kind of experiment: cell viability (CellTiter-Glo) relative to plate median (fraction of plate median); higher = more viable cells. Particulars: 5 µM; treatment time 24 h; reporter: 7TFP. In a few lines:
(§1)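 After seeding in 384-well plates, colorectal cancer cell lines carrying stable lentiviral TCF/Wnt firefly luciferase reporters (7TFP or TCF4/Wnt) were left 24 h. Library compounds were then added at a final 5 µM for 24 h. A Tecan F500 reader measured firefly luciferase or CellTiterGlo luminescence on parallel plates, with each well normalised to the plate median by webcellHTS2 (additive, no log transformation), and two independent replicates averaged.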
For orientation: Cellular ATP, detected with luciferase, serves as a proxy for viable cell number.

In a further experiment the test system is HCT116. The description is as above. The note with it: 5 µM; treatment time 24 h; reporter: TCF4/Wnt. In a few lines:
as §1

The subject of experiment [2] is SW480. Described as above. Particulars: 5 µM; treatment time 24 h; reporter: 7TFP. In a few lines: as §1
Experiment [3] relates to DLD1. Description: TCF/Wnt firefly luciferase reporter signal relative to plate median (fraction of plate median); higher = higher Wnt reporter signal. The note with it: 5 µM; treatment time 24 h; reporter: 7TFP. In a few lines: as §1
In experiment [4] the test system is SW480. The description is as above. Particulars: 5 µM; treatment time 24 h; reporter: 7TFP. In a few lines: as §1

Take `CCC(=O)O[C@@H]1[C@@H](OC2C(C)/C=C/C(=O)OC(C)C(CO[C@@H]3O[C@H](C)[C@@H](OC(=O)CC)[C@@H](OC)[C@H]3OC)C3OC3/C=C/C(=O)C(C)(O)CC2C)O[C@@H](C)C[C@H]1OC` (stereo not given in full) [Chalcomycin B]: the cell viability in the experiment with DLD1 [1] was 1.04 ± 0.014; in the experiment on HCT116 it was 1.06 ± 0.064; with SW480 [2], 1.11 ± 0.071. Besides, the “TCF/Wnt firefly luciferase reporter signal” value with DLD1 [3] was 1.14 ± 0.12; with SW480 [4], 0.972 ± 0.2.
For `COc1cc([S+](C)[O-])ccc1-c1nc2cccnc2[nH]1` (stereo not given), in that order: 0.968 ± 0.028, 0.979 ± 0.058, 0.953 ± 0.025, 0.907 ± 0.22 and 0.794 ± 0.057.
`CC(=O)C1=C(O)C=C2Oc3c(C(C)=O)c(O)c(C)c(O)c3C2(C)C1=O` (stereo in doubt): the cell viability in the experiment with DLD1 [1] turned out to be 0.995 ± 0.035; in the experiment with HCT116, 1.04 ± 0.028; in the experiment on SW480 [2], 0.968 ± 0.018. The “TCF/Wnt firefly luciferase reporter signal” value was found to be 1.2 ± 0.13 in the experiment with DLD1 [3] and 0.973 ± 0.052 in the experiment on SW480 [4].
For `NC(=O)c1ccccc1O`, in that order: 1.07 ± 0.014, 0.991 ± 0.056, 0.972 ± 0.014, 0.993 ± 0.096 and 0.81 ± 0.12.
Turning to `CCCCCCCCCCCCCc1ccco1`, the figures for the cell viability in the experiment with DLD1 [1], in the experiment on HCT116 and with SW480 [2] were 1.05, 1.03 ± 0.021 and 1.02 ± 0.021, respectively. Also, the “TCF/Wnt firefly luciferase reporter signal” value with DLD1 [3] was 0.964 ± 0.14; in the experiment on SW480 [4], 0.987 ± 0.12.
For `COCC1=C(C(=O)OC(C)OC(=O)OC(C)C)N2C(=O)[C@@H](NC(=O)/C(=N\OC)c3csc(N)n3)[C@H]2SC1` (stereo not given in full), in that order: 1.07 ± 0.085, 1.09 ± 0.085, 1.02 ± 0.028, 1.01 ± 0.061 and 0.999 ± 0.059.
In the case of `O=C(O)c1ccc2c(c1)OCO2`, the cell viability in the experiment with DLD1 [1] was determined as 0.927 ± 0.12; with HCT116, 1.09 ± 0.078; in the experiment on SW480 [2], 0.948 ± 0.033. Besides, the figures for the “TCF/Wnt firefly luciferase reporter signal” value in the experiment on DLD1 [3] and with SW480 [4] were 0.927 ± 0.022 and 0.866 ± 0.12, respectively.
Taken in the same sequence, the figures for `Cc1cc(NC(=O)C2=C(O)c3ccccc3S(=O)(=O)N2C)no1` were 1.04 ± 0.064, 0.88 ± 0.036, 1.004 ± 0.0085, 0.945 ± 0.15 and 0.993 ± 0.18.
Taken in the same sequence, the figures for `Nc1ccc(S(=O)(=O)Nc2cnc3ccccc3n2)cc1` were 0.996 ± 0.02, 1.07 ± 0.028, 1 ± 0.08, 1.11 ± 0.085 and 1.045 ± 0.0071.
For `O=C(CCCN1CC=C(n2c(=O)[nH]c3ccccc32)CC1)c1ccc(F)cc1`, the cell viability turned out to be 0.995 ± 0.0071 in the experiment with DLD1 [1], 0.868 ± 0.025 with HCT116 and 0.994 ± 0.023 with SW480 [2]. In addition, the “TCF/Wnt firefly luciferase reporter signal” value in the experiment with DLD1 [3] worked out at 0.829 ± 0.061; in the experiment with SW480 [4], 0.895 ± 0.088.
For `CCOC(=O)c1c(C)cc(OC)cc1O`, in that order: 0.947 ± 0.033, 0.908 ± 0.03, 0.954 ± 0.066, 0.874 ± 0.021 and 1.04 ± 0.064.
As to `O=c1occ(C(O)CO)c2cccc(O)c12` (stereo not given) [Oospoglycol], the cell viability came out at 0.886 ± 0.079 in the experiment on DLD1 [1], 0.9515 ± 0.0035 with HCT116 and 0.976 ± 0.09 in the experiment with SW480 [2]. The “TCF/Wnt firefly luciferase reporter signal” value in the experiment on DLD1 [3] was 1.1 ± 0.11; with SW480 [4], 1.01 ± 0.15.
Taken in the same sequence, the figures for `C[C@H](CCC(=O)O)[C@H]1CC[C@H]2[C@@H]3CC[C@@H]4C[C@H](O)CC[C@]4(C)[C@H]3C[C@H](O)[C@]12C` were 0.982 ± 0.025, 1.04 ± 0.11, 1 ± 0.024, 1.03 ± 0.13 and 1.01 ± 0.053.
For `O=C(O)c1ccccc1`, in that order: 1.06 ± 0.096, 1.02 ± 0.021, 1.02 ± 0.014, 1.12 ± 0.071 and 0.951 ± 0.037.
On to `COc1ccc(C(Cl)=C(c2ccc(OC)cc2)c2ccc(OC)cc2)cc1`, for which the cell viability in the experiment with DLD1 [1] was 1.01 ± 0.044; in the experiment with HCT116, 1.12 ± 0.05; in the experiment with SW480 [2], 0.978 ± 0.032. The figures for the “TCF/Wnt firefly luciferase reporter signal” value in the experiment on DLD1 [3] and in the experiment with SW480 [4] were 0.915 ± 0.19 and 0.877 ± 0.17, respectively.
